Test results published in PubChem BioAssay AID1159580 (chemical genetic matrix, 2015).
Hit rate of the full screen: of about 5,500 compounds, about 2,000 (36%) were called active. Not shown: some 18% with an inconclusive outcome. No stated cut-off is given here; in the data, active means normalized growth mostly below about 0.91 (no sharp cut-off); inconclusive means no clear call, values can overlap the other calls; inactive means mostly above about 0.92. Some of the results follow.

Test: chemical genetic growth profiling, strain panel (AID 1159580);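 further: tested at 20 µM; growth read once vehicle control cultures reached saturation at 30 °C; 1 = growth at the plate median or of vehicle wells; lower values mean less growth of the strain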
Settings: growth OD

Measured: normalized growth

CC(C)CC(NC(=O)OCC1c2ccccc2-c2ccccc21)C(=O)O (stereo unspecified)
inactive: S. cerevisiae deletion strains, locus YAL013W, strain DEP1, hits give low values 1.01 | S. cerevisiae deletion strains, locus YBR021W, strain FUR4, hits give low values 0.994 | S. cerevisiae deletion strains, locus YBR229C, strain ROT2, hits give low values 0.997 | S. cerevisiae deletion strains, locus YCL029C, strain bik1, hits give low values 1.03 | S. cerevisiae deletion strains, locus YDL035C, strain GPR1, hits give low values 0.998 | S. cerevisiae deletion strains, locus YDL074C, strain BRE1, hits give low values 1 | S. cerevisiae deletion strains, locus YDL101C, strain DUN1, hits give low values 1.02 | S. cerevisiae deletion strains, locus YDL134C, strain PPH21, hits give low values 0.986 | S. cerevisiae deletion strains, locus YDL185W, strain tfp1, hits give low values 0.998 | S. cerevisiae deletion strains, locus YDL192W, strain arf1, hits give low values 1.01 | S. cerevisiae deletion strains, locus YDR101C, strain arx1, hits give low values 1.01 | S. cerevisiae deletion strains, locus YDR150W, strain NUM1, hits give low values 0.995 | S. cerevisiae deletion strains, locus YDR162C, strain NBP2, hits give low values 1.01 | S. cerevisiae deletion strains, locus YDR318W, strain mcm21, hits give low values 1.02 | S. cerevisiae deletion strains, locus YDR388W, hits give low values 1.01 | S. cerevisiae deletion strains, locus YDR502C, strain sam2, hits give low values 1.02 | S. cerevisiae deletion strains, locus YEL061C, strain CIN8, hits give low values 0.997 | S. cerevisiae deletion strains, locus YER110C, hits give low values 1.02 | S. cerevisiae deletion strains, locus YER155C, strain BEM2, hits give low values 1 | S. cerevisiae deletion strains, locus YER167W, strain BCK2, hits give low values 0.995 | S. cerevisiae deletion strains, locus YGL078C, strain dbp3, hits give low values 1 | S. cerevisiae deletion strains, locus YGL086W, strain mad1, hits give low values 0.981 | S. cerevisiae deletion strains, locus YGL248W, strain PDE1, hits give low values 1 | S. cerevisiae deletion strains, locus YGR078C, strain PAC10, hits give low values 1.02 | S. cerevisiae deletion strains, locus YGR135W, strain pre9, hits give low values 1.02 | S. cerevisiae deletion strains, locus YGR229C, strain SMI1, hits give low values 0.982 | S. cerevisiae deletion strains, locus YGR252W, strain gcn5, hits give low values 0.916 | S. cerevisiae deletion strains, locus YHR030C, strain SLT2, hits give low values 1.01 | S. cerevisiae deletion strains, locus YHR079C, strain IRE1 (second series), hits give low values 1.01 | S. cerevisiae deletion strains, locus YHR094C, strain hxt1, hits give low values 0.997 | S. cerevisiae deletion strains, locus YHR129C, strain ARP1, hits give low values 1.01 | S. cerevisiae deletion strains, locus YHR200W, strain rpn10, hits give low values 1.01 | S. cerevisiae deletion strains, locus YIL066C, strain RNR3, hits give low values 1.02 | S. cerevisiae deletion strains, locus YIL073C, strain SPO22, hits give low values 1.03 | S. cerevisiae deletion strains, locus YIL125W, strain kgd1, hits give low values 0.992 | S. cerevisiae deletion strains, locus YIR030C, strain dcg1, hits give low values 1 | S. cerevisiae deletion strains, locus YJL095W, strain BCK1, hits give low values 1.07 | S. cerevisiae deletion strains, locus YJL134W, strain LCB3, hits give low values 1 | S. cerevisiae deletion strains, locus YJL168C, strain set2, hits give low values 1.01 | S. cerevisiae deletion strains, locus YJL187C, strain SWE1 (second series), hits give low values 1.02 | S. cerevisiae deletion strains, locus YJR043C, strain POL32, hits give low values 1.02 | S. cerevisiae deletion strains, locus YJR075W, strain HOC1, hits give low values 0.997 | S. cerevisiae deletion strains, locus YKL009W, strain mrt4, hits give low values 0.969 | S. cerevisiae deletion strains, locus YKL068W, hits give low values 0.997 | S. cerevisiae deletion strains, locus YKL085W, strain MDH1 (second series), hits give low values 1 | S. cerevisiae deletion strains, locus YKL085W, strain MDH1, hits give low values 1 | S. cerevisiae deletion strains, locus YKL190W, strain CNB1, hits give low values 0.985 | S. cerevisiae deletion strains, locus YKR001C, strain vps1, hits give low values 1.06 | S. cerevisiae deletion strains, locus YLR039C, strain RIC1, hits give low values 1.05 | S. cerevisiae deletion strains, locus YLR058C, strain SHM2, hits give low values 0.997 | S. cerevisiae deletion strains, locus YLR102C, strain apc9, hits give low values 1.01 | S. cerevisiae deletion strains, locus YLR262C, strain YPT6, hits give low values 1.11 | S. cerevisiae deletion strains, locus YLR268W, strain sec22, hits give low values 1.06 | S. cerevisiae deletion strains, locus YLR330W, strain CHS5, hits give low values 0.984 | S. cerevisiae deletion strains, locus YLR342W, strain FKS1 (second series), hits give low values 0.985 | S. cerevisiae deletion strains, locus YLR371W, strain rom2, hits give low values 1.01 | S. cerevisiae deletion strains, locus YLR418C, strain cdc73, hits give low values 1 | S. cerevisiae deletion strains, locus YML016C, strain PPZ1, hits give low values 0.995 | S. cerevisiae deletion strains, locus YML032C, strain rad52, hits give low values 1.01 | S. cerevisiae deletion strains, locus YML124C, strain tub3, hits give low values 1 | S. cerevisiae deletion strains, locus YMR078C, strain ctf18, hits give low values 1.01 | S. cerevisiae deletion strains, locus YMR223W, strain ubp8, hits give low values 0.982 | S. cerevisiae deletion strains, locus YMR263W, strain SAP30, hits give low values 1.01 | S. cerevisiae deletion strains, locus YMR307W, strain GAS1, hits give low values 0.985 | S. cerevisiae deletion strains, locus YNL067W, strain RPL9B, hits give low values 1.03 | S. cerevisiae deletion strains, locus YNL128W, strain TEP1, hits give low values 1.02 | S. cerevisiae deletion strains, locus YNL153C, strain GIM3, hits give low values 1.02 | S. cerevisiae deletion strains, locus YNL233W, strain BNI4, hits give low values 1.01 | S. cerevisiae deletion strains, locus YNL250W, strain rad50, hits give low values 0.996 | S. cerevisiae deletion strains, locus YNL271C, strain bni1, hits give low values 1 | S. cerevisiae deletion strains, locus YNL298W, strain CLA4, hits give low values 0.994 | S. cerevisiae deletion strains, locus YNL307C, strain MCK1, hits give low values 1.02 | S. cerevisiae deletion strains, locus YNL322C, strain KRE1, hits give low values 1 | S. cerevisiae deletion strains, locus YNR052C, strain pop2, hits give low values 1.01 | S. cerevisiae deletion strains, locus YOL006C, strain TOP1, hits give low values 1.1 | S. cerevisiae deletion strains, locus YOL012C, strain htz1 1.27 | S. cerevisiae deletion strains, locus YOL147C, strain pex11, hits give low values 1.01 | S. cerevisiae deletion strains, locus YOR061W, strain CKA2, hits give low values 0.991 | S. cerevisiae deletion strains, locus YOR069W, strain VPS5, hits give low values 1 | S. cerevisiae deletion strains, locus YOR136W, strain idh2, hits give low values 0.99 | S. cerevisiae deletion strains, locus YOR144C, strain elg1, hits give low values 1 | S. cerevisiae deletion strains, locus YOR184W, strain ser1, hits give low values 1.05 | S. cerevisiae deletion strains, locus YOR316C, strain cot1, hits give low values 1.01 | S. cerevisiae deletion strains, locus YPL055C, strain LGE1, hits give low values 0.963 | S. cerevisiae deletion strains, locus YPL241C, strain CIN2, hits give low values 0.993 | S. cerevisiae deletion strains, locus YPR119W, strain clb2, hits give low values 1 | S. cerevisiae deletion strains, locus YPR141C, strain kar3, hits give low values 0.999 | S. cerevisiae deletion strains, locus YPR163C, strain tif3, hits give low values 1.02 | S. cerevisiae deletion strains, locus YPR167C, strain met16, hits give low values 1.01 | S. cerevisiae deletion strains, strain wtn01, hits give low values 1.04 | S. cerevisiae strains, strain wild type, hits give low values 1
